High-throughput results as filed in PubChem.
KinaseGlo FLuc = blocks Kinase-Glo luciferase, a counter-screen artifact | Kinase-Glo luciferase, ATP luminescence, 8 min | 0.28% of 200,000 active | Potency, µM (series often up to 38.3 µM), for inactives: at the top dose activity change, negative = inhibition, hits mostly inhibitors | Q27757 | AID 1379; also: nearly all actives have a fitted effect of over 60% in size
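Compound is pinned into ATP-containing buffer (10 uM ATP, imidazole pH 7.2, 7 mM MgCl2). Kinase-Glo luciferase reagent is then added. Light output is recorded following an 8-min room-temperature incubation.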
VP16 counter = counter-screen for ROR gamma inhibitors: Gal4-VP16 reporter; Drosophila S2 Gal4-VP16 UAS-luciferase, luminescence, 20 h; Potency, µM (highest dose often 53.6 µM), without a hit: at the top dose activity, negative = inhibition, actives largely listed as inhibitors; 3.5% of 310,000 active; AID 2546;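 also: Gal4-VP16 expression switched on by copper sulfate through the metallothionein promoter; nearly all actives have a fitted effect of over 50% in size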
RORg inh = ROR gamma (mouse) transcription inhibition. Potency, µM (highest dose often 53.6 µM), for inactives: at the highest dose activity change, negative = inhibition, hits mostly inhibitors. AID 2551. P51450. Drosophila S2 Gal4-RORgamma UAS-luciferase reporter, 20 h. 5.4% of 310,000 active; also: nearly all actives have a fitted effect of over 60% in size
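A Gal4/UAS one-hybrid system in insect cells: metallothionein-promoter Gal4–ROR gamma fusion plus Photinus luciferase reporter. Copper sulfate 700 uM final, 20 hr ambient incubation, luminescent detection after 10 min with reagent.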
* marks the source's active call; other numbers are inactive results; ? = inconclusive; · = not tested or not shown; [ ] = another dose, or the depositor's remark. Shown are actives, neighbours in structure and some others; about 6.2% of the full set was active somewhere. Calls follow the shape of the dose curve; as a rule, active = well fitted curve in the direction sought with a large enough effect; inconclusive = small, poorly fitted or top-dose-only effect, or another doubt; inactive = no such curve, though single readings can be large; an effect the other way counts as inactive or inconclusive. % is scaled to controls: 0 for no effect and ±100 for the full control effect; potency is read from the fitted curve at half-maximal effect.

SMILES	KinaseGlo FLuc	VP16 counter	RORg inh
N#Cc1ccsc1NC(=O)c1ccccn1	-1%	5µM*	2.8µM*
CCn1c(=O)c2sccc2n(CC(=O)NC2CCCCC2)c1=O	·	3%	-8%
O=C(CCl)Nc1cc(SCC(O)CO)cc([N+](=O)[O-])c1 (configuration not stated)	-1%	5µM*	?
Cc1cc(=O)c(C(=O)O)nn1-c1ccccc1F	·	0%	-5%
O=C1CC(c2cccc(Oc3ccccc3)c2)NC(=O)N1 (configuration not stated)	-3%	8%	23%
CCCCC[C@H](O)/C=C/[C@@H]1[C@@H](C/C=C\CCCC(=O)O)[C@H](O)C[C@H]1O	-3%	-10%	-17%
N#Cc1ccc2c(c1)C[C@]1(CCCCN3C(=O)c4ccccc4C3=O)OC3=C(C(=O)OC4(CCCCC4)C3)C2O1	·	-12%[10 µM]	-18%[10 µM]
Cc1nc(N2CCOCC2)nc(Oc2ccccc2)c1[N+](=O)[O-]	·	8%	25%
C[C@@H](C(=O)Cc1ccc2ccccc2c1)[C@@H]1C[C@@]1(C)[C@@H](NP(=O)(c1ccccc1)c1ccccc1)c1ccccc1	-1%	-2%	-10%
COc1ccc(OC)c(/C=C(\NC(=O)c2ccccc2)C(=O)N/N=C/c2ccc(C)s2)c1	2%	?	?
CCOc1ccccc1NC(=O)C(=O)N/N=C/c1cc(Br)ccc1O	-1%	?	1.8µM*
O=C(CS(=O)(=O)c1ccc(Cl)cc1)NCc1ccccc1	·	-3%	11%
Cc1cc(=O)n2nc(N3CCC(C(=O)Nc4cccc(Cl)c4C)CC3)sc2n1	·	2%	-8%
Cc1ccc(S(=O)(=O)Nc2ccnc3ccccc23)cc1	1%	7%	14%
COc1cccc([C@@H]2Oc3ccc(OC)cc3C[C@H]2OC(=O)NS(=O)(=O)c2ccc(C)cc2)c1	-3%	3%	?
CC1=C(C)CC(c2ccccc2)C(C(=O)c2ccccc2O)C1 (configuration not stated)	·	7%[10 µM]	18%[10 µM]
Cc1ccc2oc(=O)c(/C=C(\O)c3ccccc3)nc2c1	2%	?	?
S=C(Nc1ccccn1)NC1CCCCC1	·	5µM*	2µM*
CC(C)(CO)[C@@H](O)C(=O)NCCC(=O)NCCSSCCNC(=O)CCNC(=O)[C@H](O)C(C)(C)CO	·	-2%	7%
O=C(Nc1nc2ccccc2[nH]1)C1CCCO1 (configuration not stated)	-13%	5%	0%
C/C(=N\NC(=O)CSc1nc(C)cc(C)n1)c1cccc([N+](=O)[O-])c1	3%	-5%	-10%
CN(C)S(=O)(=O)c1ccc(NC(=S)NC(=O)c2cccs2)cc1	·	-82%	8.9µM*
CC(C)C[C@H](NC(=O)c1[nH]cnc1C(=O)Nc1ccc(CNC(=O)OC(C)(C)C)cc1)C(=O)OC(C)(C)C	·	8.9µM*	3.2µM*
CCCOc1ccc(/C(O)=C2/C(=O)C(=O)N(CCCn3ccnc3)C2c2cccnc2)cc1 (configuration not stated)	·	4%	9%
O=C(c1cnccn1)N1CCC2(CC1)CN(c1ccccc1)C2	-2%	11%	-8%
SMILES	KinaseGlo FLuc	VP16 counter	RORg inh
CCN(CC(=O)Nc1ccccc1SC)Cc1nc2ccccc2c(=O)[nH]1	·	0.79µM*	0.22µM*
CCOCCCn1c(=S)[nH]c2cc(C(=O)N3CCN(c4ccccc4)CC3)ccc2c1=O	·	?	13µM*
Cc1ccccc1C(=O)Nc1nnc(-c2cccnc2)o1	0%	5µM*	3.2µM*
O=C(Nc1nnc(-c2ccccc2Cl)o1)c1cc2cc([N+](=O)[O-])ccc2s1	-1%	-4%	-20%
COc1ccc(OC)c(S(=O)(=O)Nc2cc(C)on2)c1	·	6%	-14%
O=c1[nH]cnc2c1c(-c1ccccc1)cn2-c1ccccc1	·	-5%	-15%
CNC(=O)CS(=O)(=O)CC(=O)Nc1cc(OC(C)C)c(Cl)cc1Cl	·	9%	11%
S=C(NCc1cccnc1)Nc1ccc(Cl)c(Cl)c1	-5%	?	?
Cc1ccc(NC(C)c2cc(Cl)ccc2O)cc1 (configuration not stated)	1%	13µM*	?
S=C(Nc1ccc(Cl)c(Cl)c1)NN1CCOCC1	0%	10µM*	7.9µM*
S=c1[nH]nc(-c2ccccn2)n1/N=C/c1ccc(-c2ccccc2Cl)o1	-1%	-4%	8.9µM*
O=C(c1cccc(C(=O)N(c2ccccn2)C2CCCCC2)c1)N(c1ccccn1)C1CCCCC1	3%	-1%	16%
COc1ccccc1NC(c1cccnc1)c1ccc2cccnc2c1O (configuration not stated)	2%	?	11µM*
CCN(CC)C(=O)c1[nH]cnc1C(=O)N[C@@H](CCCCNC(=O)OC(C)(C)C)C(=O)OC(C)(C)C	·	4%	-26%
Cc1cc(NC(=O)CC2CCCC2)n(-c2nc3ccccc3[nH]2)n1	0%	3.5µM*	1.8µM*
CCCC1=NN(C(=O)Cc2ccc(OC)c(OC)c2)C(O)(C(F)(F)F)C1 (configuration not stated)	·	-19%	?
NC(=S)N/N=C/c1c[nH]c2ccccc12	·	?	2.5µM*
Cc1cc(OCC(=O)Nc2ccncc2)c(C)cc1Br	-8%	13µM*	?
COc1ccc(NC(=O)COc2cc(O)c3c(c2)OC(C)(C)CC3=O)cc1	·	-8%	18%
CC(C)Cn1cnc2c1c(=O)n(CC(=O)Nc1ccc3c(c1)OCO3)c(=O)n2Cc1ccccc1	-2%	-10%	14%
CSc1nnc(C)c(=O)n1COC(=O)COc1ccc(Cl)cc1Cl	9%	-3%	1%
